Source: PubChem (Broad Institute)
This is a sample that favours compounds with a hit; in the whole collection about 3.1% have one here.
Rtt109 HAT inh = inhibitors of C. albicans Rtt109/Vps75 HAT, primary screen, biochemical, ThioGlo CoA-SH fluorescence, plate reader | inhibition, % at 34.9 µM | purified Rtt109/Vps75, 4 h | AID 540336, 2011 | Histone acetyltransferase RTT109 (Candida albicans (strain SC5314 / ATCC MYA-2876)), … | 0.16% of 330,000 active;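 active means inhibition of at least 50% in every replicate; inconclusive means best replicate reaches 50% inhibition but some replicates fall short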
Target sequence (Q5AAJ8 whole entry, looked up): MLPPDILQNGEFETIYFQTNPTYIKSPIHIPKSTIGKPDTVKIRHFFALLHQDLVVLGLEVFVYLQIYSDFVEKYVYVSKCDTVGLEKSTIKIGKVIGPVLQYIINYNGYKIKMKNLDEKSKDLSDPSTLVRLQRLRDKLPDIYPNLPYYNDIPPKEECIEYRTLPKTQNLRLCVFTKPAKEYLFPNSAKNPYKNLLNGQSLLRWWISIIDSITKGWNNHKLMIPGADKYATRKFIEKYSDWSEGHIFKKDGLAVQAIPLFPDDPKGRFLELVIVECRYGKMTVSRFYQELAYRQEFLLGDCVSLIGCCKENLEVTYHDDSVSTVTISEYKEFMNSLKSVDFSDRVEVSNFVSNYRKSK
Wnt bcat act = Wnt/beta-catenin pathway activators, primary screen, cell-based, plate reader, single point; Wnt/beta-catenin reporter cell assay, activator; activation, % at 9.35 µM; 1.2% of 300,000 active; AID 743398, 2014; in the data active means activation above about 30%, passing the limit was not always enough; inconclusive means no clear call, values can overlap the other calls
MITF TRPM1 HTS = activators of MITF-driven TRPM1 promoter reporter, primary screen, cell-based, SK-MEL-5, luciferase, single point; 0.75% of 300,000 active; SK-MEL-5 TRPM1-promoter luciferase, 24 h; % of positive control, neutral wells = 0; activation, % at 12.5 µM;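 active means mean activation of at least 80% with every replicate also reaching 80%; inconclusive means mean reaches 80% but some replicate falls short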
Statin myotox sup = suppressors of statin myotoxicity in C2C12 myotubes, primary screen, cell-based, single point, plate reader; C2C12 myotubes + simvastatin, ATP luminescence, 48 h; scaled: DMSO 0, geranylgeraniol control 100; rescue of ATP level, % at 7.49 µM; 0.78% of 330,000 active; AID 602340, 2012;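 active means mean ATP rescue above about 67%, or every replicate alone reaching that limit, limit read from the data, passing the limit was not always enough; inconclusive means no clear call, values can overlap the other calls; inactive means mean under the limit and some replicate under it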;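 further: myotubes were challenged with 10 µM simvastatin during compound exposure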
esBAF inh = Bmi1 luciferase reporter increase in mESCs, primary screen, esBAF inhibitor project, mouse ES cells, Bmi1 luciferase knock-in, single point; 2% of 350,000 active; AID 602393, 2012; 24 h; 100% = twice the neutral-well signal; reporter increase, % at 12.5 µM; in the data active means activation above about 40%; inconclusive means no clear call, values can overlap the other calls;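 further: a rise in the Bmi1 reporter signal indicates esBAF inhibition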
Of the large screens only hits and unclear results are named; the others gave an inactive call.

CCCCNC(=O)c1nnn(-c2ccccc2)c1N	esBAF inh 43 (no result: Wnt bcat act)
COc1cccc(Nc2nnc(SCc3cc([N+](=O)[O-])cc4c3OCOC4)s2)c1	none (no result: Wnt bcat act, Statin myotox sup, esBAF inh)
CN(C)CC(=O)Nc1ccc2c(c1)[C@H]1C[C@H](CC(=O)NC3CCCC3)O[C@H](CO)[C@H]1O2	none (no result: Rtt109 HAT inh, Wnt bcat act, MITF TRPM1 HTS)
C[C@H](CO)N1C[C@H](C)[C@@H](CN(C)C(=O)Nc2cccc3ccccc23)Oc2c(NC(=O)Nc3ccc4c(c3)OCO4)cccc2C1=O	none (no result: Rtt109 HAT inh, Wnt bcat act, MITF TRPM1 HTS)
Cc1ccc(NC(=O)COc2ccccc2C=O)cc1Cl	esBAF inh 46.8
Clc1ccc(-c2noc(/C=C/c3ccccc3)n2)cc1	none (no result: MITF TRPM1 HTS)
COc1ccc(NC(=O)CCCn2c(=O)oc3ccccc32)cc1Cl	MITF TRPM1 HTS 154 (no result: Statin myotox sup, esBAF inh)
Brc1ccc(C2=NC(Cc3ccccc3)CO2)cc1 (stereo not given)	esBAF inh 68.3 (no result: MITF TRPM1 HTS)
C[C@@H](NC(=O)C[C@@H]1C[C@H]2c3cc(NC(=O)CC4CC4)ccc3O[C@H]2[C@@H](CO)O1)c1ccccc1	none (no result: Rtt109 HAT inh, Wnt bcat act, MITF TRPM1 HTS)
O=C(Nc1ccccc1F)N1CCc2ccccc2C1	esBAF inh 65.0
CC(=O)NC(CC(=O)NC1CCCc2ccccc21)c1ccccc1 (stereo not given)	Rtt109 HAT inh 57
COc1cc(C)nc(NC(=S)N(C)C(=O)c2ccccc2)n1	Wnt bcat act 46 (no result: Rtt109 HAT inh, MITF TRPM1 HTS, Statin myotox sup, esBAF inh)
CC(C)(C)c1ccc(C(=O)NCc2ccccc2)cc1	MITF TRPM1 HTS 88.4 (no result: Statin myotox sup, esBAF inh)
Cc1noc(C)c1NC(=O)N(C)C[C@@H]1OCCCC[C@@H](C)Oc2ccc(N(C)C)cc2C(=O)N([C@H](C)CO)C[C@@H]1C	none (no result: Rtt109 HAT inh, Wnt bcat act, MITF TRPM1 HTS)
O=C1c2cccc3c(N4CCCCC4)ccc(c23)C(=O)N1CCO	Wnt bcat act 53.1, esBAF inh 72.1
Clc1ccc(-c2cc(CSc3cccc(Cl)c3)on2)cc1	none
Cc1cc(=O)oc2cc(OCCc3ccccc3)ccc12	esBAF inh 67
O=c1[nH]cnc2scc(-c3ccsc3)c12	Statin myotox sup 117 (no result: Wnt bcat act)
Cc1cc(C)nc(NC(=O)/C=C/c2cccs2)c1	esBAF inh 81
Cc1ccc(NC(=O)c2cccc3cccnc23)cc1	esBAF inh 64
C[C@@H]1CN([C@@H](C)CO)C(=O)c2cc(C3=CCCCC3)cnc2O[C@H]1CN(C)Cc1ccncc1	none (no result: Rtt109 HAT inh, Wnt bcat act, MITF TRPM1 HTS)
Cc1ccc(NC(=O)c2noc3c2CCc2ccccc2-3)cc1	Wnt bcat act 42, esBAF inh 60 (no result: MITF TRPM1 HTS, Statin myotox sup)
C[C@@H]1CCCCO[C@H](CN(C)S(=O)(=O)c2cccs2)[C@@H](C)CN([C@@H](C)CO)C(=O)c2cc(NC(=O)CCC(F)(F)F)ccc2O1	none (no result: Rtt109 HAT inh, Wnt bcat act, MITF TRPM1 HTS, Statin myotox sup)
C=C(C)CNC(=S)Nc1nc2c(cc1C(=O)OCC)CCCC2	MITF TRPM1 HTS 83, esBAF inh 62 (no result: Rtt109 HAT inh)
CO[C@H]1CN(C)C(=O)c2cc(NC(C)=O)ccc2OC[C@@H](C)N(CC2CCCCC2)C[C@H]1C	none (no result: Rtt109 HAT inh, Wnt bcat act, MITF TRPM1 HTS)
O=C(Nc1cccc(Cl)c1)c1nc[nH]c1C(=O)N1CCc2ccccc2C1	none
C[C@H](CO)N1C[C@H](C)[C@H](CN(C)S(=O)(=O)c2ccc(Cl)cc2)OCCCC[C@H](C)Oc2ccc(NS(C)(=O)=O)cc2C1=O	none (no result: Rtt109 HAT inh, Wnt bcat act, MITF TRPM1 HTS)
CO[C@@H]1CN(C)C(=O)c2cc(NC(C)=O)ccc2OC[C@H](C)N(CCC(F)(F)F)C[C@@H]1C	none (no result: Rtt109 HAT inh, Wnt bcat act, MITF TRPM1 HTS)
N#Cc1ncccc1CCc1cccc(Cl)c1	esBAF inh 43
CC(C)c1ccc(OCc2ccc(C(=O)N(C)C)o2)cc1	Wnt bcat act 45, MITF TRPM1 HTS 91, esBAF inh 57
Cc1nc(-c2ccc(C(=O)Nc3ccc(F)cc3)cc2)cs1	Wnt bcat act 43
COc1cc(C=C2C(=O)c3ccccc3C2=O)cc(OC)c1	none (no result: MITF TRPM1 HTS, Statin myotox sup, esBAF inh)
CN(C(=O)COC(=O)c1cccnc1Cl)C1CCCCC1	esBAF inh 56
Cc1cccc(N=Nc2cnc(N)s2)c1	Wnt bcat act 34.7 (no result: Statin myotox sup, esBAF inh)
CN1CCSc2ccc(C(=O)Nc3ccc(Cl)cc3)cc21	Wnt bcat act 36.9, MITF TRPM1 HTS inconclusive (no result: Statin myotox sup, esBAF inh)
COc1ccccc1CNC(=O)C[C@H]1C[C@@H]2c3cc(NC(=O)C4CCOCC4)ccc3O[C@@H]2[C@@H](CO)O1	none (no result: Rtt109 HAT inh, Wnt bcat act, MITF TRPM1 HTS)
O=C(Nc1ccc(N2CCCCC2)cc1)c1cccnc1	esBAF inh 61.9 (no result: Wnt bcat act)
CCc1ccc(Nc2ncc3c(n2)CC(C)(C)CC3=O)cc1	Wnt bcat act 57, MITF TRPM1 HTS 102 (no result: Statin myotox sup, esBAF inh)
CC(C)CC#Cc1cnc2c(c1)C(=O)N([C@@H](C)CO)C[C@@H](C)[C@H](CN(C)C(=O)c1ccc3c(c1)OCO3)O2	Statin myotox sup 78.4 (no result: Rtt109 HAT inh, Wnt bcat act, MITF TRPM1 HTS)
COc1cccc(NC(=O)N[C@H]2CC[C@H](CC(=O)NCc3ccncn3)O[C@@H]2CO)c1	none (no result: Rtt109 HAT inh, Wnt bcat act, MITF TRPM1 HTS)
CC(=O)Oc1oc(-c2ccccc2)nc1C=Nc1ccc(N(C)C)cc1	none (no result: MITF TRPM1 HTS)
COc1ccccc1OCC(=O)Nc1ccc2c(c1)OCO2	none
Cc1ccc(NCc2nc3ccccc3n2C)cc1	esBAF inh 72 (no result: Wnt bcat act, MITF TRPM1 HTS)
O=C(NCCc1ccccc1)c1noc2c1CCCCC2	MITF TRPM1 HTS 107, esBAF inh 50 (no result: Wnt bcat act)
COc1cc2c(cc1[N+](=O)[O-])-c1ccc([N+](=O)[O-])cc1C2	none (no result: Rtt109 HAT inh, MITF TRPM1 HTS)
C[C@@H]1CN([C@H](C)CO)C(=O)c2cc(C#CCN(C)C)cnc2O[C@H]1CN(C)S(C)(=O)=O	none (no result: Rtt109 HAT inh, Wnt bcat act, MITF TRPM1 HTS)
O=C(O)CCn1c(=O)sc2ccccc21	none (no result: MITF TRPM1 HTS)
O=C(Nc1cccc2cccnc12)c1ccccc1Cl	none (no result: Rtt109 HAT inh, MITF TRPM1 HTS)
Cc1cc(C)c(S(=O)(=O)N2CCN=C2c2ccccc2)cc1C	Statin myotox sup 98.8
Cc1nc(-c2ccc(Cl)cc2)sc1C1(C)CC(c2cccc(F)c2)=NO1 (stereo not given)	esBAF inh 46
CSc1cnnc2ccccc12	none (no result: Statin myotox sup, esBAF inh)
O=C(c1cnc2n(c1=O)CCS2)N1CCN(C(c2ccccc2)c2ccc(Cl)cc2)CC1 (stereo not given)	Statin myotox sup 76 (no result: Wnt bcat act)
CCc1ccc(Nc2ncc3c(n2)CC(c2ccc(OC)cc2)CC3=O)cc1 (stereo not given)	none (no result: Wnt bcat act, MITF TRPM1 HTS)
O=C(COc1ccccc1Cl)Nc1ccc2c(c1)OCO2	MITF TRPM1 HTS 121.1
CCCN1CCC(Oc2cccc(C(=O)NCCc3ccccc3)c2)CC1	esBAF inh 51
COc1cccc(N2CCN(c3ncccn3)CC2)c1	esBAF inh 43 (no result: Wnt bcat act)
O=C(Cc1c[nH]c2ccccc12)Nc1nccs1	none
Cc1noc(C)c1NC(=O)Nc1ccc2c(c1)C(=O)N([C@@H](C)CO)C[C@H](C)[C@@H](CN(C)C(=O)Nc1cccc3ccccc13)OCCCC[C@@H](C)O2	none (no result: Rtt109 HAT inh, Wnt bcat act, MITF TRPM1 HTS, Statin myotox sup)
C[C@@H]1CN([C@H](C)CO)C(=O)Cc2cc(NS(=O)(=O)c3ccc(F)cc3)ccc2O[C@H]1CN(C)Cc1ccc(Cl)c(Cl)c1	Statin myotox sup 83 (no result: Rtt109 HAT inh, Wnt bcat act, MITF TRPM1 HTS)
